Test [1] can be described thus: Human pregnane X receptor (PXR) small molecule agonists, qHTS cell viability counter screen (AID 1346977). Note: nearly all actives have a fitted effect of over 50% in size. The gist of the method:
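Readout is CellTiter-Fluor fluorescence from PXR-Luc HepG2 cells. Plated cells rested 5hr, then were treated with compounds for 24hr at 37C and 5% CO2, with reagent present during the last hour.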
(In general: qHTS replaces the single test concentration by a dilution series.)

A short description of test [2]: Caspase-3/7 induction in HepG2 cells by small molecules, qHTS assay (AID 1346978). Note: nearly all actives have a fitted effect of over 15% in size. The gist of the method: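 Wild-type HepG2 cells (2,000/well) were settled 5 h at 37 C, 5% CO2, then exposed to compounds in DMSO for 17 h. Caspase-3/7 activity was read by luminescence 30 min after adding Caspase-Glo 3/7 reagent at room temperature.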
Test [3] can be described thus: Caspase-3/7 induction in CHO-K1 cells by small molecules, qHTS cell viability counter screen (AID 1346979). Note: nearly all actives have a fitted effect of over 35% in size. The gist of the method:
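To flag cytotoxic compounds, treated CHO-K1 wild-type cells were given CellTiter-Fluor at 16hr and read fluorescently after 1hr at 37C; the caspase-3/7 luminescence was measured in these same wells.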

Test [4] in a line: Caspase-3/7 induction in CHO-K1 cells by small molecules, qHTS assay (AID 1346980). Note: nearly all actives have a fitted effect of over 15% in size. In short, it runs like this:
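Wild-type cells were seeded at 1,500 per well and settled 5 hr at 37 C, 5% CO2, then exposed to DMSO-dissolved compounds for 17 hr. Caspase-Glo 3/7 reagent was added, and luminescence was read after 30min at room temperature.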

The nature of test [5]: Caspase-3/7 induction in HepG2 cells by small molecules, qHTS cell viability counter screen (AID 1346981). Note: series mostly up to about 92 µM; nearly all actives have a fitted effect of over 30% in size. The gist of the method: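 In this quantitative HTS counter screen, compounds delivered in DMSO were left on unmodified HepG2 cells for 16 hr at 37 C. Viability was then determined fluorometrically with CellTiter-Fluor, in parallel with caspase-3/7 induction in the same wells.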

Test [6] addresses Nuclear receptor subfamily 1 group I member 2 (Homo sapiens) (UniProt O75469). In words: Human pregnane X receptor (PXR) small molecule agonists, qHTS assay (AID 1346982). Note: nearly all actives have a fitted effect of over 35% in size. In short, it runs like this: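 Reporter HepG2 cells expressing PXR-Luc are cultured in charcoal-stripped FBS (5%), treated with compounds for 24 hr at 37 C, and assayed by ONE-Glo luminescence after 30 min at room temperature.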

The target is the same in test [7]. The test is described as follows: CYP3A4 induction through human pregnane X receptor (PXR) by small molecules, qHTS assay (AID 1346984). Note: nearly all actives have a fitted effect of over 40% in size. In short, it runs like this:
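Induction measured in HepG2-based DPX-2 cells co-expressing human PXR and a CYP3A4 promoter-driven luciferase. After a 24-hour compound exposure, cells received CYP3A4 luciferin substrate at 3uM final for 3 hours, and light output was then recorded.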

Test [8] shares this target. In words: Human pregnane X receptor (PXR) activation by small molecules, qHTS assay (AID 1346985). Note: nearly all actives have a fitted effect of over 40% in size. In short, it runs like this: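 DPX-2 cells (HepG2 co-transfected with a PXR response element and a CYP3A4-promoter luciferase construct) were seeded at 2,000 per well, rested 5 hr at 37C, then exposed to DMSO-dissolved compounds for 24 hr. Activation was read as luciferase luminescence.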

Test [9] deals with Cytochrome P450 2D6 (Homo sapiens) (UniProt P10635). In words: Cytochrome P450 Family 2 Subfamily D Member 6 (CYP2D6) small molecule antagonists: luciferase reporter qHTS assay (AID 1671196). Note: nearly all actives have a fitted effect of over 50% in size. Note: potency is the fitted concentration of half-maximal effect. In short, it runs like this:
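Test chemicals meet CYP2D6 plus proluciferin substrate (10 min, RT); NADPH regenerating solution then drives turnover for 1 h. Detection reagent halts the reaction; luminescence measured after 20 min.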

Test [10] deals with Cytochrome P450 2C9 (Homo sapiens) (UniProt P11712). The test is described as follows: Cytochrome P450 Family 2 Subfamily C Member 9 (CYP2C9) small molecule antagonists: luciferase reporter qHTS assay (AID 1671198). Note: nearly all actives have a fitted effect of over 50% in size. Note: potency is the fitted concentration of half-maximal effect. In short, it runs like this: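 CYP2C9 activity was measured with a P450-Glo proluciferin substrate. Enzyme–substrate mix was held with compound for 10 min at room temperature, then NADPH regeneration solution was added for 1 h at 37C. Luciferin product was read as luminescence.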
Sequence of Cytochrome P450 2C9 (Homo sapiens) (P11712 whole entry, looked up): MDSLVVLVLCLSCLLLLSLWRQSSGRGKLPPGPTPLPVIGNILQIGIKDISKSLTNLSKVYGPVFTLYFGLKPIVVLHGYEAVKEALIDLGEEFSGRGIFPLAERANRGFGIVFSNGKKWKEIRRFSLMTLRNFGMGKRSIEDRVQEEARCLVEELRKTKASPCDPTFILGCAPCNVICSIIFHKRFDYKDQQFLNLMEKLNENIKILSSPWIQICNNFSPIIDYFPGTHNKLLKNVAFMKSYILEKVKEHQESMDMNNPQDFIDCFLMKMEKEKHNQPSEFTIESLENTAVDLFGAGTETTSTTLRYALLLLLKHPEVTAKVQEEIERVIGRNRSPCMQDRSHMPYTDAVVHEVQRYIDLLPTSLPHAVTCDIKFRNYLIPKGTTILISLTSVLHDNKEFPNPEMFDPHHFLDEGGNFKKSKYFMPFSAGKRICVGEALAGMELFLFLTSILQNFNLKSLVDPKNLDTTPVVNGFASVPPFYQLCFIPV
A general note: In a reporter assay the amount or activity of a reporter protein is the signal.

For test [11], the target named is Cytochrome P450 1A2 (Homo sapiens) (UniProt P05177). In words: Cytochrome P450 Family 1 Subfamily A Member 2 (CYP1A2) small molecule antagonists: luciferase reporter qHTS assay (AID 1671199). Note: series mostly up to about 120 µM; nearly all actives have a fitted effect of over 50% in size. In short, it runs like this: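 Steps: enzyme-substrate mix dispensed; test compounds and furafylline control pinned in; 10 min room temperature; NADPH regeneration solution added, 1 h; reaction stopped with luciferin detection reagent; luminescence read after 20 min.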
Sequence of Cytochrome P450 1A2 (Homo sapiens) (P05177 whole entry, looked up): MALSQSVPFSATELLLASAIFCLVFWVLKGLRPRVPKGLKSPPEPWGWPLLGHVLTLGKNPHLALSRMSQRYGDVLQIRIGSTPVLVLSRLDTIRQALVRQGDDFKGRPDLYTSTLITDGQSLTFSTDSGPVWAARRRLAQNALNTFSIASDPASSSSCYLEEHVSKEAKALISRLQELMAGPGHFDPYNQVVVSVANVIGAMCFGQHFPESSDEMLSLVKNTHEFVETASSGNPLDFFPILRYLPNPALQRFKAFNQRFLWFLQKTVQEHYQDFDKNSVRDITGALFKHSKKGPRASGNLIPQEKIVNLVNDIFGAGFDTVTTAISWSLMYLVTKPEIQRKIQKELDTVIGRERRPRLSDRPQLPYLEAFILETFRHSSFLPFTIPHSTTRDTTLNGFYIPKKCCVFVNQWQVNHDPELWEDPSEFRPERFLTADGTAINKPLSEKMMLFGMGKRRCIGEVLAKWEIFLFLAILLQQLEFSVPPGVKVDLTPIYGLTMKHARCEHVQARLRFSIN

For test [12], the target named is Voltage-gated inwardly rectifying potassium channel KCNH2 (Homo sapiens) (UniProt Q12809). In words: Human Ether-a-go-go-Related Gene (hERG) channel small molecule antagonists: fluorescence cell-based qHTS assay (AID 1671200). Note: nearly all actives have a fitted effect of over 50% in size. Note: potency is the fitted concentration of half-maximal effect. The gist of the method:
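Measured: Tl+ flux via fluorescence (480/540 nm) in hERG-expressing U2OS cells after 1 h dye loading at room temperature.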
For orientation: hERG is a cardiac potassium channel; its block is linked to QT prolongation.

Test [13] deals with Cytochrome P450 2C19 (Homo sapiens) (UniProt P33261). The test is described as follows: Cytochrome P450 Family 2 Subfamily C Member 19 (CYP2C19) small molecule antagonists: luciferase reporter qHTS assay (AID 1671197). Note: nearly all actives have a fitted effect of over 65% in size. Note: potency is the fitted concentration of half-maximal effect. The gist of the method: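 Quantitative high-throughput screen of the Tox21 library using CYP2C19 with proluciferin substrate. Reaction: NADPH regeneration, 37C, 1 h, after 10 min compound preincubation at room temperature. Readout: luminescence.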
Sequence of Cytochrome P450 2C19 (Homo sapiens) (P33261 whole entry, looked up): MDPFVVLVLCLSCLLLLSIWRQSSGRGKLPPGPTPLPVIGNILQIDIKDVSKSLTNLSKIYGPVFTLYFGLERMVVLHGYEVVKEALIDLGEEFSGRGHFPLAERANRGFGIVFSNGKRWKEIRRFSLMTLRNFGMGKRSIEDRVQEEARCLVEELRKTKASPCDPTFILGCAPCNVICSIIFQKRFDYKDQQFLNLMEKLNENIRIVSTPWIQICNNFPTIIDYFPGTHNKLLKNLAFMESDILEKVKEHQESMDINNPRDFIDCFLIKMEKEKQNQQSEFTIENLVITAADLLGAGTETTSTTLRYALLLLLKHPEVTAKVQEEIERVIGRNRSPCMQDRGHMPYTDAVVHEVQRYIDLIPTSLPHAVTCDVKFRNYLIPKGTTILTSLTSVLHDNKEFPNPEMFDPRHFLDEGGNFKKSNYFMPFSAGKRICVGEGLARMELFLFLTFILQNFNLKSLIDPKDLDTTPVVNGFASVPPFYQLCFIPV

The target in test [14] is Cytochrome P450 3A4 (Homo sapiens) (UniProt P08684). The test is described as follows: Cytochrome P450 Family 3 Subfamily A Member 4 (CYP3A4) small molecule antagonists: luciferase reporter qHTS assay (AID 1671201). The gist of the method:
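Setup: enzyme-substrate mix, compound pin transfer, 10 min RT. Reaction: NADPH regeneration solution, 1 h RT. Readout: detection reagent stops turnover, luminescence measured after 20 min, expressed in relative luminescence units.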

Test [15] concerns the target Nuclear receptor subfamily 1 group I member 2 (Rattus norvegicus) (UniProt Q9R1A7). In words: Rat pregnane X receptor (rPXR) activation by small molecules, qHTS assay (AID 1346983). Note: nearly all actives have a fitted effect of over 20% in size. The settings on record: rPXR luciferase reporter cells, One-Glo luminescence, 24 h; max activation: active compounds read high. In short, it runs like this: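 Cell-based rPXR luciferase reporter assay, 2,000 cells per well, rested 5hr at 37 C before compound addition in DMSO, then 24 hr at 37 C. One-Glo reagent was added and luminescence read after 30 min at room temperature.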

The target of test [16] is Thyrotropin-releasing hormone receptor (Homo sapiens) (UniProt P34981). In words: qHTS assay to identify small molecule agonists of the thyrotropin-releasing hormone receptor (TRHR) signaling pathway (AID 1346891; calls by dose curve;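 note: HEK293 cells expressing TRHR with calcium dye readout; series mostly up to about 58 µM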). The gist of the method:
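In 1536-format, 1500 TRHR-Hek293 cells per well grew 18 h, took up calcium dye for 2 h at 37 °C, received compound, and were read kinetically; 15-point titrations, triplicates.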

This passage reports Potency, outcome and max activation results from PubChem BioAssay (Tox21).

Unmarked numbers belong to inactive results. Inconclusive results are not listed. Calls of active or inactive are those of the source. Unless noted, calls come from the whole dose curve; as a rule, active = well fitted curve in the direction sought with a large enough effect in the repeat runs; inconclusive = weak or mixed curves; inactive = no such curve, though single readings can be large; an effect the other way counts as inactive or inconclusive.
% is set by controls: 0 for no effect and ±100 for the full control effect.

Sequence of Cytochrome P450 2D6 (Homo sapiens) (P10635 whole entry, looked up): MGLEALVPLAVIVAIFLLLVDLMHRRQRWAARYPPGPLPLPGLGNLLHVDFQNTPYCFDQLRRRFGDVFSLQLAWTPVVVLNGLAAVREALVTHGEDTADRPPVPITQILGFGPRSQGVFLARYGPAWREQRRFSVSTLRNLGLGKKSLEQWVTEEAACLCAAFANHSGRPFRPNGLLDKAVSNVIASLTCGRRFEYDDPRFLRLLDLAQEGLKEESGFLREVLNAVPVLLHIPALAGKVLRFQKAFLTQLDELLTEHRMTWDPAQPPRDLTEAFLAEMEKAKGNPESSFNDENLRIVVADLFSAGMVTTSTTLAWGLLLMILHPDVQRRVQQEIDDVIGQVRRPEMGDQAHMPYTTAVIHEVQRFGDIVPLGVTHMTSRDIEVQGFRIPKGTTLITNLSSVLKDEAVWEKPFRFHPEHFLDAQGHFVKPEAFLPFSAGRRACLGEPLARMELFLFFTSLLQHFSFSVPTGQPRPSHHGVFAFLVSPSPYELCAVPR
Sequence of Nuclear receptor subfamily 1 group I member 2 (Homo sapiens) (O75469 whole entry, looked up): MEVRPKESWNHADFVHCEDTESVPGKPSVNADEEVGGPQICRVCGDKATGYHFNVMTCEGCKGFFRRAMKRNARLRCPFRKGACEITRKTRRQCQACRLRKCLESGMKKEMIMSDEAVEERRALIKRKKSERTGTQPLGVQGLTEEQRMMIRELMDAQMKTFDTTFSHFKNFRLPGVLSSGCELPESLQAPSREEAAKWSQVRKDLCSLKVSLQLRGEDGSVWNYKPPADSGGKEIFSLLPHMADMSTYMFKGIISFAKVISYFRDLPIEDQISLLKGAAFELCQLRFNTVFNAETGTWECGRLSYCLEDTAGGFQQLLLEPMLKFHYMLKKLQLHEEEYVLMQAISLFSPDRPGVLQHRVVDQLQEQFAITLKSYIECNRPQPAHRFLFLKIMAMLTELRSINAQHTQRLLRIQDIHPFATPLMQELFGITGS
Sequence of Cytochrome P450 3A4 (Homo sapiens) (P08684 whole entry, looked up): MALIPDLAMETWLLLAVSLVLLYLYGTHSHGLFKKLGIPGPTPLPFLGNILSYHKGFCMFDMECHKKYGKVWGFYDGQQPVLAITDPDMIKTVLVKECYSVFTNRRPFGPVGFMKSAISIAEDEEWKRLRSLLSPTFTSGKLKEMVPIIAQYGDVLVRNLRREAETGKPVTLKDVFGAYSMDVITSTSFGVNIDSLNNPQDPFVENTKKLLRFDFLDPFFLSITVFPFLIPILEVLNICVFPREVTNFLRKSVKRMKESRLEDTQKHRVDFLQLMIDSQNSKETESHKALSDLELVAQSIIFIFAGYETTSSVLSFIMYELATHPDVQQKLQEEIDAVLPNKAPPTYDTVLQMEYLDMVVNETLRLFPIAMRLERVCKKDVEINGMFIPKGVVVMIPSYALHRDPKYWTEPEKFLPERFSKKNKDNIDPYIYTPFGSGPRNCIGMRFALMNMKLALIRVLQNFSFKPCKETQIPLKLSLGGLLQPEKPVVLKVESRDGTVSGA
Sequence of Voltage-gated inwardly rectifying potassium channel KCNH2 (Homo sapiens) (Q12809 whole entry, looked up): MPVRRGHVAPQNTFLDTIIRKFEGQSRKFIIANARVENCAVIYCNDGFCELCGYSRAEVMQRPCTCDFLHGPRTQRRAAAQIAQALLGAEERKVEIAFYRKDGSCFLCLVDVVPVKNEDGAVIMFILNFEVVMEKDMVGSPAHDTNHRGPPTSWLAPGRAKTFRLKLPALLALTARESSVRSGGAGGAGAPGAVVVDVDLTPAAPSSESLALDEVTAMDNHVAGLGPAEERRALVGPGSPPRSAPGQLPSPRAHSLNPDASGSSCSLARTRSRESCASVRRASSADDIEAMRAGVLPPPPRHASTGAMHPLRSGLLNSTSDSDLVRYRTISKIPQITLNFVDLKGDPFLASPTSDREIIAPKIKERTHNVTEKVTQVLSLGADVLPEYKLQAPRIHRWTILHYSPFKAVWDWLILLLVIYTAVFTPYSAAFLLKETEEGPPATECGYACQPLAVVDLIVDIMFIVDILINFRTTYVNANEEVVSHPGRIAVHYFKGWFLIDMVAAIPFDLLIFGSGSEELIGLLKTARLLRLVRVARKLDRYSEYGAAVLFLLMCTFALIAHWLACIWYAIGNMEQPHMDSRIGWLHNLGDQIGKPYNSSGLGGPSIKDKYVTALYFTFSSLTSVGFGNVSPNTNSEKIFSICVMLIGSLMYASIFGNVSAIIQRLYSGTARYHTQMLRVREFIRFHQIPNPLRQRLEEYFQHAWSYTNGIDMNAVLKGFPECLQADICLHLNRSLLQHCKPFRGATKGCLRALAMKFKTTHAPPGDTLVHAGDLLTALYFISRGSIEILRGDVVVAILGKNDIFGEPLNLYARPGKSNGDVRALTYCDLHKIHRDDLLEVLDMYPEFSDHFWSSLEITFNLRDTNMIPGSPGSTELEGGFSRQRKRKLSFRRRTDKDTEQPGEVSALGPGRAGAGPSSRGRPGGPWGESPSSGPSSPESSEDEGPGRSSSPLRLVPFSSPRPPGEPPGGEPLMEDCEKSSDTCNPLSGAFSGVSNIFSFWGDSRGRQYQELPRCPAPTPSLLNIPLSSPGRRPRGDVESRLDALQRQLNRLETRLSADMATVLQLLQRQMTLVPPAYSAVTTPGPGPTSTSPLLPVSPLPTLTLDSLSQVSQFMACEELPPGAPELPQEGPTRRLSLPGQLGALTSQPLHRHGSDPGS
Sequence of Thyrotropin-releasing hormone receptor (Homo sapiens) (P34981 whole entry, looked up): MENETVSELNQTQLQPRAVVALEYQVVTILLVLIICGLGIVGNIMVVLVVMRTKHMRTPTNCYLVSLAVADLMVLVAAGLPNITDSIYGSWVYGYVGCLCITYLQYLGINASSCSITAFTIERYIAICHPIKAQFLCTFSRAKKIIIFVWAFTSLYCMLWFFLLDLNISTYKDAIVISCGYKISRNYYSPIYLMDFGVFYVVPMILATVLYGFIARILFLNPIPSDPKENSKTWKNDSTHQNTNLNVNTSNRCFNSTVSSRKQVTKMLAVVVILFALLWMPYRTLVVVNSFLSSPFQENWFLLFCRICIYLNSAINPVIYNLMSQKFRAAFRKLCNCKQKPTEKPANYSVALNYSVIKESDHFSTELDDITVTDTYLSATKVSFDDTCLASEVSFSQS
Sequence of Nuclear receptor subfamily 1 group I member 2 (Rattus norvegicus) (Q9R1A7 whole entry, looked up): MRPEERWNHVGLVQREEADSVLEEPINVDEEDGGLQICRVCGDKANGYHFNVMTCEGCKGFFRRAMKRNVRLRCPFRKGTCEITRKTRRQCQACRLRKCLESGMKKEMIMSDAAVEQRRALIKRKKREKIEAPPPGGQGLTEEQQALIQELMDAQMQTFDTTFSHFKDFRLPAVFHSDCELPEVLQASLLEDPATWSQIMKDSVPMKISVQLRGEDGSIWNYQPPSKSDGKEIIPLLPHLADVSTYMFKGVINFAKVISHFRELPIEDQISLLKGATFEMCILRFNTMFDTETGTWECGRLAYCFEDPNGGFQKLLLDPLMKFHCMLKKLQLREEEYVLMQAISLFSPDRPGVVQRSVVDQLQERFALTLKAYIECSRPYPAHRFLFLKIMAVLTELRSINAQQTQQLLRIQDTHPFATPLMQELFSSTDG

`Nc1nc(F)nc2c1ncn2[C@@H]1O[C@H](CO)[C@@H](O)[C@@H]1O`: the Potency result in test [1], in test [3], in test [6], in [7], in test [8] and in test [10] was “inactive” in each case. For the same compound, the Potency result in test [11] and in test [12] was “inactive” each time. Besides, the result in test [2], in test [4] and in test [5] was inactive. Further, the Potency in test [9] was 34.7 µM (active).

Take `Oc1cc(O)c2c(c1)O[C@H](c1ccc(O)c(O)c1)[C@H](O)C2`: the Potency entry in test [1], in [3], in test [6], in [9], in test [13] and in [10] was “inactive” each time. Also, the Potency entry in test [11], in [12] and in test [14] was “inactive” in each case. In addition, the compound was called inactive in test [2], in test [4] and in [5].

Consider `O=[N+]([O-])c1ccc(Oc2ccc([N+](=O)[O-])cc2)cc1`, for which the Potency entry in [1], in test [3], in [6], in [9], in [11] and in test [14] was “inactive” throughout. The compound was classed as inactive in [2], in [4] and in [5]. The Potency in [13] was 1.82 µM (active); in test [12] it was 39.8 µM (active).

In the case of `OC/C=C/c1ccccc1`, the Potency result in test [1], in test [3], in [6], in test [7], in [8] and in test [12] was “inactive” in each case. Further, in test [14], the Potency entry was “inactive”. Further, the call in [2], in test [4] and in [5] was inactive. Also, the max activation in test [15] is -5.54%. In addition, the Potency in [9] was 59 µM (active); in test [13] it was 74.3 µM (active); in test [10], 52.6 µM (active).

As for `Nc1[nH]c(=O)ncc1F`, the Potency entry in test [1], in [3], in test [6], in [7], in test [8] and in test [9] was “inactive” each time. Besides, the Potency result in [10], in test [11], in test [12] and in test [14] was “inactive” each time. Also, the call in test [2], in [4] and in test [5] was inactive. Further, the max activation in test [15] was -0.668%.

On to `OCC(CO)(CO)COCC(CO)(CO)CO`, for which the compound was called inactive in [16], in test [2] and in [5]. Further, the Potency entry in [1], in test [6], in [9], in test [13], in [10] and in [12] was “inactive” in each case. Besides, the Potency result in test [14] was “inactive”.

Consider `O=C1C(CCS(=O)c2ccccc2)C(=O)N(c2ccccc2)N1c1ccccc1` (configuration not stated), for which the compound was called inactive in test [16], in [2], in [4] and in test [5]. Besides, the Potency entry in test [1], in test [11] and in test [12] was “inactive” throughout. Also, the Potency in test [10] is 30.9 µM (active).

As to `CCN1CCCC1CNC(=O)c1cc(S(N)(=O)=O)ccc1OC` (configuration not stated), the result in [16], in test [2], in test [4] and in test [5] was inactive. The Potency entry in test [1] and in test [14] was “inactive” throughout. For the same compound, the Potency in [9] is 20 µM (active).

In the case of `CC1(C)SC(C)(C)SC(C)(C)S1`, the Potency entry in test [1], in [3], in test [6], in test [9], in test [13] and in test [10] was “inactive” throughout. In addition, the Potency entry in [11], in [12] and in test [14] was “inactive” throughout. Besides, the compound was called inactive in test [2], in test [4] and in test [5].

In the case of `Nc1ccn(C2CO[C@H](CO)O2)c(=O)n1` (some centres not stated), the Potency result in [1], in [3], in test [6], in test [9], in test [13] and in test [10] was “inactive” in each case. In addition, the Potency result in test [11], in test [12] and in test [14] was “inactive” in each case. Moreover, the compound was classed as inactive in [2], in test [4] and in [5].
